Inconclusive results are not listed. Activity calls are given as the source filed them. Calls come from the whole dose curve; as a rule, active = well fitted inhibition curve with a large enough effect; inconclusive = small, poorly fitted or top-dose-only effect; inactive = flat fitted curve, though single readings scatter.
Tested on: CRL-7250
Test: qHTS assay to identify novel small-molecules to repurpose for Merkel cell carcinoma treatment (AID 1296009); note: nearly all actives have a fitted effect of over 60% in size
Details: MCC and control cell lines, CellTiter-Glo viability, 72 h; at 44.8 µM (top of the series) unless noted
Outline: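 After compound transfer in DMSO, plates were kept 72 hr at 37 degree celsius. Luminescent ATP signal from CellTiter-Glo served as viability measure, normalized against DMSO and no-cell controls.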

SMILES	outcome
Cc1cnc(NC(=O)C2=C(O)c3ccccc3S(=O)(=O)N2C)s1	inactive
Cc1cc2nc3c(=O)[nH]c(=O)nc-3n(C[C@H](O)[C@H](O)[C@H](O)CO)c2cc1C	inactive [at 17.4 µM]
Cc1c(N(C)CS(=O)(=O)O)c(=O)n(-c2ccccc2)n1C	inactive
CCC[C@@H]1C[C@@H](C(=O)N[C@@H]([C@H]2O[C@H](SC)[C@H](O)[C@@H](O)[C@H]2O)[C@@H](C)O)N(C)C1	inactive
O=C(NCC1CCCCN1)c1cc(OCC(F)(F)F)ccc1OCC(F)(F)F (stereo not given)	inactive
CN1CCN(C(=O)C2CCCCC2)CC1	inactive
CN(c1nccc(=O)[nH]1)C1CCN(c2nc3ccccc3n2Cc2ccc(F)cc2)CC1	inactive
NC(CS)C(=O)O (stereo not given)	inactive
CCCCCCCCCCC[C@@H](C[C@@H]1OC(=O)[C@H]1CCCCCC)OC(=O)[C@H](CC(C)C)NC=O	inactive
CC(CCc1ccccc1)NCC(O)c1ccc(O)c(C(N)=O)c1 (stereo not given)	inactive
CC(C)(C)NCC(O)COc1ccc(NC(=O)NC2CCCCC2)cc1 (stereo not given)	inactive
Nc1ncnc2nc[nH]c12	inactive
O=C1CN(/N=C/c2ccc([N+](=O)[O-])o2)C(=O)N1	inactive
c1ccc2sc(SN3CCOCC3)nc2c1	inactive
O=C(COCCOCCOCC(=O)Nc1c(I)cc(I)c(C(=O)O)c1I)Nc1c(I)cc(I)c(C(=O)O)c1I	inactive

— PubChem BioAssay (NCATS)
